Molecules are shown by their SMILES. The whole screen tested about 52,000 compounds, of which about 4,300 (8.3%) were called active. No stated cut-off is given here; in the data, active means survival mostly below about 52% (no sharp cut-off); inactive means mostly above about 56%. For the sample, actives were picked, then their nearest neighbours and some compounds at random.

The test has as its system DeltatarO mutant. Put plainly: S. aureus survival, RN4220 and DeltatarO strains – OD600, teichoic acid synthesis inhibitors, primary screen (AID 463173). The settings on record: S. aureus RN4220 wild type/DeltatarO growth, OD600, 18 h, active compounds read low, screened at 18.75 µg/mL (by protocol).
For the molecule `O=C(Cn1c(=O)c2cccn2c2ccc(F)cc21)N1CCN(c2ccccc2F)CC1`, the survival is 56% (inactive).

On to `CC(C)c1ccc(Nc2c(-c3ccccn3)nc3ccccn23)cc1`, for which the survival is -4% (active).

Consider `Cc1ccccc1Nc1nn2c(=O)c3ccc(C(=O)NCc4cccs4)cc3nc2s1`, for which the survival was 72% (inactive). As for `CC1=NN(c2ccccc2)C(c2ccccc2)C1` (configuration not stated), the survival is 101% (inactive). For `CCc1ccccc1NC(=O)Cn1nnc2sc3c(c2c1=O)CCC(C(C)(C)C)C3` (configuration not stated), the survival is 47% (active). For `Cn1c(C(=O)Nc2cccc(C(F)(F)F)c2)cc2c(=O)n3ccccc3nc21`, the survival was 98% (inactive). Then `CSCCC(NS(=O)(=O)c1ccc2c(c1)oc(=O)n2C)C(=O)Nc1ccc(Cl)cc1` (configuration not stated), with 94% (inactive). Then `CC(C)COC(=O)/C(C#N)=C\c1ccc(-c2ccccc2Cl)o1`, with 67% (inactive). With `O=C(CSc1nc2c(c(=O)[nH]1)CCCC2)Nc1cccc(O)c1`, the survival is 68% (inactive). Turning to `CCc1ccc(NC(=O)CCn2nc(C)c(S(=O)(=O)N3CCCCC3)c2C)cc1`, the survival was 128% (inactive). `COc1ccccc1CNC(=O)c1ccc2c(c1)nc(C)n2-c1cccc(C)c1`: the survival is 74% (inactive).

Regarding `COc1ccc(C(=O)Nc2c(C(=O)c3ccccc3)oc3ccccc23)cc1`, the survival was 72% (inactive). As for `COc1ccc(CNc2n[nH]c(-c3ccco3)n2)cc1OC`, the figure is 62% (active); as for `Nc1n[nH]c2nc(C(F)(F)F)cc(=O)n12`, 62% (inactive). Then `CCc1ccccc1NC(=O)C1CCCN(S(=O)(=O)c2ccc3[nH]c(=O)ccc3c2)C1` (configuration not stated), with 88% (inactive). Turning to `COc1cccc(NC(=O)CSc2nc(C)c(Cc3ccccc3)c(=O)[nH]2)c1`, the survival is 58% (inactive).

In the case of `CCOC(=O)c1ccc(N2C(=O)c3[nH]nc(-c4ccccc4)c3C2c2ccc(CC)cc2)cc1` (configuration not stated), the survival was 100% (inactive). Then `Fc1ccc(-c2cn3cc(Cc4ccccc4)sc3n2)cc1`, with 81% (inactive); and `COc1cc(NS(=O)(=O)c2ccc(NC(=O)c3ccc(C(C)=O)cc3)cc2)nc(OC)n1`, with 87% (inactive); and `CCOc1ccc(CNC(=O)Cn2cc3c(n2)-c2c(oc(C(=O)N4CCOCC4)c2C)CC3)cc1`, with 72% (inactive). Then `Cc1ccc(-n2c(=O)c3c(c4cc(C)ccc4n3C)n(CC(=O)NCc3ccccc3Cl)c2=O)cc1`, with 74% (inactive); and `O=C(NCc1ccc(F)cc1)C(=O)Nc1ccc2nc3n(c(=O)c2c1)CCCCC3`, with 94% (inactive). Take `COc1ccc(CNC(=O)Nc2ccc3c(c2)N(C)C(=O)c2ccccc2S3)cc1`: the survival was 112% (inactive). As for `Nc1nc(SCC(=O)N(CCO)CCO)nc2sc3c(c12)CCCC3`, the figure is 110% (inactive); as for `CCOc1ccc(CC(=O)NCCc2csc(-c3ccc(Cl)cc3)n2)cc1`, 67% (inactive). As for `COc1ccc(OC)c(CNC(=O)NCc2noc3ccc(C)cc23)c1`, the figure is 104% (inactive); as for `COc1ccc2nc(N3CCN(C(=O)c4ccco4)CC3)sc2c1`, 88% (inactive). Consider `COc1ccccc1OCCCn1c(C2CC(=O)N(c3ccccc3Cl)C2)nc2ccccc21` (configuration not stated), for which the survival is 75% (inactive). As to `O=C(Nc1ccc(S(=O)(=O)N2CCC(c3nc4ccccc4s3)CC2)cc1)c1ccccc1`, the survival is 104% (inactive). As for `Cc1ccc(CNS(=O)(=O)c2ccc3[nH]c4c(c3c2)CCCC4)cc1`, the survival is 84% (inactive). Then `COc1cc(C(=O)N2CCN(CCc3ccccn3)CC2)cc(OC)c1OC`, with 66% (inactive); and `Cc1nnsc1C(=O)Oc1ccc(C(C)C)cc1`, with 89% (inactive); and `CCOC(=O)c1ccc2c(c1)N(Cc1ccc(F)cc1Cl)C(=O)c1ccccc1S2(=O)=O`, with 90% (inactive). Then `Cc1ccc(CCNC(=O)C2CCCN(Cc3nc(-c4cccc(Cl)c4)oc3C)C2)cc1` (configuration not stated), with 25% (active); and `CCC(=O)Nc1nnc(S(=O)(=O)N(C)Cc2ccc(Cl)cc2)s1`, with 94% (inactive); and `CCc1ccc(-c2nn(-c3ccc(OC)cc3)c3c2cnc2ccc(OC)cc23)cc1`, with 14% (active). As for `COc1ccc(OC)c(CCNC(=O)c2ccc3c(c2)c(C)c(C)n3Cc2ccccc2)c1`, the figure is 79% (inactive); as for `COc1ccc(Nc2oc(/C=C/c3cccc(OC)c3)nc2C#N)cc1`, 100% (inactive); as for `CC(C)c1cccc(C(C)C)c1NC1=NS(=O)(=O)c2ccccc21`, 76% (inactive).

With `COc1cc(C2NC(=O)NC(C)=C2C(=O)Nc2cc(C)cc(C)c2)ccc1O` (configuration not stated), the survival is 38% (active). As for `CCn1c(CNC(=O)c2ccc(OC)cc2)nnc1SCC(=O)Nc1cc(C)ccc1C`, the figure is 112% (inactive). For `O=C1CN(C(=O)c2c(F)cccc2Cl)C(c2ccc(F)cc2)c2cc(Br)ccc2N1` (configuration not stated), the survival is 42% (active). As for `Cc1ccccc1CSc1ncc(Cl)c(C(=O)Nc2nc3ccc(F)cc3s2)n1`, the survival is 100% (inactive). As for `COc1ccc(-n2cc(C(=O)NCc3ccccc3)c3ccccc3c2=O)cc1`, the figure is 61% (inactive); as for `CCOCCCNC(=O)c1cc2c(=O)n(C)c3ccccc3c2n1C`, 86% (inactive); as for `Cc1ccc(C)c(-n2c3nc(=O)[nH]c(=O)c-3cc3c(C)nn(-c4ccccc4)c32)c1`, 92% (inactive). Then `Cc1cccn2c(=O)c(C(=O)NCCc3ccc(Cl)cc3)cnc12`, with 83% (inactive); and `CCOC(=O)c1c(C)[nH]c(CCC(=O)NC(C)c2ccccc2)c1C` (configuration not stated), with 94% (inactive). For the molecule `CCCCNC(=O)c1[nH]c2ccccc2c1Sc1ccc(C)cc1`, the survival was 75% (inactive). Then `Cc1ccc(NC(=O)NCCc2c(C)nn(C)c2C)c(Cl)c1`, with 72% (inactive); and `O=C(NC1CCCCC1)C1OC(c2ccccc2)OC1C(=O)NC1CCCCC1` (configuration not stated), with 86% (inactive). Then `COc1ccc(-c2nc3ccccc3s2)cc1NC(=O)c1cc(OC)c(OC)c(OC)c1`, with 57% (inactive); and `Cn1c(C(=O)NCc2ccccc2Cl)cc2sc(Cl)cc21`, with 64% (inactive); and `O=C(CN1CCCC1)N1N=C(c2cccs2)CC1c1cccs1` (configuration not stated), with 86% (inactive).

On to `CCOC(=O)C1=C(c2ccccc2)OC(N)=C(C#N)C1c1ccncc1` (configuration not stated), for which the survival is 87% (inactive).

For the molecule `Cc1cccc(N2CCN(C(=O)C3CCN(S(=O)(=O)c4cn(C)cn4)CC3)CC2)c1C`, the survival was 92% (inactive). Then `Cn1c(=O)n(C)c2cc(N3CCCCC3)c(NC(=O)c3ccc(Cl)cc3)cc21`, with 74% (inactive).

As to `CCN(C(=O)c1cc2c(=O)oc3ccc(C)cc3c2s1)c1cc(OC)ccc1OC`, the survival was 78% (inactive). Turning to `COc1ccc(CC(=O)Nc2ccc(-c3nc4ccccc4s3)cc2Cl)cc1`, the survival was 69% (inactive).

For the molecule `Cc1c(NC(=O)C(C)(C)Oc2ccc(Cl)cc2)cccc1-c1nc2ncccc2o1`, the survival was 19% (active). Then `Cc1ccc(CCNC(=O)c2ccc3c(c2)N(Cc2cccc(C)c2)C(=O)c2ccccc2S3(=O)=O)cc1`, with 72% (inactive). For the molecule `CCOc1cc(CNC(=O)CN2CCSc3ccccc32)cc(OCC)c1OCC`, the survival was 85% (inactive). For the molecule `CCn1c(C)c(C)c2cc(C(=O)NCc3ccc(F)cc3)ccc21`, the survival was 90% (inactive). As for `COc1cccc(N2CC(NC(=O)C3CCCC3)CC2=O)c1` (configuration not stated), the figure is 46% (active).

On to `O=C(CCn1cnc2onc(-c3ccc(F)cc3)c2c1=O)N1CCN(c2ccc(F)cc2)CC1`, for which the survival was 77% (inactive). Consider `CN1CCN(C(c2ccc(F)cc2)c2sc3nc(-c4ccco4)nn3c2O)CC1` (configuration not stated), for which the survival was 79% (inactive). Then `Cc1ccc(Cl)cc1NC(=O)CC1Sc2ccccc2NC1=O` (configuration not stated), with 93% (inactive). On to `CCOc1ccc(CCNc2nc3c(-c4ccc(C)cc4)nnn3c3ccccc23)cc1OCC`, for which the survival is 88% (inactive).

As for `Cc1noc(C)c1S(=O)(=O)Nc1ccc(C(=O)Nc2ccc(Br)cc2)cc1`, the survival was 36% (active). As for `CCOc1ccc(-c2cn3c(n2)sc2cc(C(=O)NCCCN(CC)CC)ccc23)cc1`, the figure is 15% (active). Take `Cc1ccc(CO)cc1Nc1ncnc2onc(-c3ccc(F)cc3)c12`: the survival was 46% (active). As for `Cc1ccccc1N1CC(c2nc3ccccc3n2Cc2ccc(Br)cc2)CC1=O` (configuration not stated), the figure is 25% (active); as for `CCN(Cc1ccccc1)C(=O)c1cc2c(=O)[nH]c3ccc(C)cc3c2s1`, 49% (inactive). Take `O=C(CSc1nc(-c2ccc(F)cc2)[nH]c1-c1ccc(F)cc1)Nc1ccc2c(c1)OCCO2`: the survival is 76% (inactive).

Turning to `CCOc1ccccc1CNC(=O)Cn1nc(C)c2nn(-c3ccc(Cl)cc3)c(C)c2c1=O`, the survival was 101% (inactive).

For the molecule `COc1ccc(OC)c(CNc2ncnc3onc(-c4ccc(Cl)cc4)c23)c1`, the survival was 53% (inactive). Then `CCOC(=O)c1cc2c(=O)n3ccccc3nc2n(CCCOC)c1=NC(=O)C(C)Oc1ccccc1` (configuration not stated), with 48% (active); and `CC(C)COc1ccc(C(=O)Nc2cccc(-c3nc4ccccc4[nH]3)c2)cc1`, with 43% (active); and `COc1cc(NC(=O)c2cc(Cl)ccc2Cl)ccc1NC(=O)c1cc2ccccc2o1`, with 55% (inactive). Turning to `COCCNC(=O)C(=O)NCC(c1cccnc1)N1CCN(c2ccccc2F)CC1` (configuration not stated), the survival is 70% (inactive).

For the molecule `Cc1ccc(C(=O)NCCC(C)C)cc1NC(=O)c1nsc2ccccc12`, the survival is 73% (inactive). As for `Cc1c(CC(=O)NCc2ccccc2Cl)c(=O)oc2cc(O)ccc12`, the figure is 44% (active). `CCOC(=O)c1nc(Nc2ccc(OC)cc2)c2ccccc2n1`: the survival was 153% (inactive).

For `CCOC(=O)CCc1c(C)nc2cc(-c3cc(OC)cc(OC)c3)[nH]n2c1=O`, the survival is 90% (inactive). For `Cc1cccn2c(=O)cc(COc3ccc(NC(=O)c4cccc(F)c4)cc3)nc12`, the survival is 17% (active). As for `O=C(CC(c1cccs1)N1Cc2ccccc2C1=O)Nc1ccc(Cl)cc1` (configuration not stated), the figure is 131% (inactive); as for `Cc1nc(SCC(=O)Nc2ccc(Br)cc2)[nH]c(=O)c1Cc1ccccc1`, 59% (inactive).

(Values after PubChem BioAssay AID463173 (ICCB-Longwood Screening Facility, Harvard Medical School, 2010).)
